How the values were obtained:
Assay in all cases: PBM binding z-score (relative to random genomic background probes); higher = stronger binding; sequences stand for … in GC…GCGATTGACAGCGTAGAATGAAGG
[1] = system: FXR:RXRa (NR concentration 270 nM, RXRa partner concentration 90 nM)
In short: (§1)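 Random background probes are the reference for binding z-scores. These scores derive from regression-normalized fluorescence on custom Agilent 4×180K protein-binding microarrays incubated 1 h with ligand-free nuclear receptor dimers. Binding was detected with antibodies against each partner (one per run).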

[2] = system: LXRa:RXRa (NR concentration 270 nM, RXRa partner concentration 90 nM)
In short: as §1

[3] = system: LXRa homodimer (NR concentration 270 nM)
In short: as §1

[4] = system: LXRb:RXRa (NR concentration 270 nM, RXRa partner concentration 90 nM)
In short: as §1

[5] = system: LXRb homodimer (NR concentration 270 nM)
In short: as §1

[6] = system: PPARa:RXRa (NR concentration 270 nM, RXRa partner concentration 90 nM)
In short: as §1

[7] = system: PPARg:RXRa (NR concentration 180 nM, RXRa partner concentration 90 nM)
In short: as §1

[8] = system: PPARg:RXRa 270nM:90nM, anti-RXR (NR concentration 270 nM, RXRa partner concentration 90 nM)
In short: as §1

[9] = system: PPARg:RXRa 30nM:10nM, anti-RXR (NR concentration 30 nM, RXRa partner concentration 10 nM)
In short: as §1

[10] = system: PPARg:RXRa 90nM:30nM, anti-RXR (NR concentration 90 nM, RXRa partner concentration 30 nM)
In short: as §1

Sequence	PBM binding z-score [1]	PBM binding z-score [2]	PBM binding z-score [3]	PBM binding z-score [4]	PBM binding z-score [5]	PBM binding z-score [6]	PBM binding z-score [7]	PBM binding z-score [8]	PBM binding z-score [9]	PBM binding z-score [10]
TTACCAAGGAGAAAGGTCGTTGATGCACGCCTTG	1.02	1.35	0.0075	1.32	-0.338	2.37	2.36	4.03	2.56	3.74
TAGCCTAAGTCATTCAGGGGCCAGTATAGAAAGC	0.125	-0.0745	-0.319	0.338	-0.276	0.0691	0.0111	0.16	-0.308	-0.241
TCATATAGGTAACAGGTGAAAGTCGGTGTGGTAA	0.983	1	0.422	1.24	0.411	3.53	5.3	6.22	6.28	6.73
TCATATAGGTAATTCAGGTGAAAGTCGGCATCTA	1.4	1.17	0.456	1.25	0.393	1.87	1.09	2.58	4.33	3.59
CCAGACATGTGAAAGGTAACTCAGTCTGGTACGC	-0.293	-0.0217	0.0919	0.07	0.186	1.02	1.63	2.44	0.62	2.1
CCGTCTGGGGCATAAGGTTACCATAAGCCAGCCC	0.562	2.1	-0.402	0.847	-1.32	1.78	1.29	2.07	0.233	1.54
CTACCAAGGTGAACAAGGTCGTGGATTACTATTC	1.7	1.56	-0.154	1.73	-0.448	2.96	1.5	1.61	0.053	0.918
ATATGTCGGTTAAGGGTCATTCAGGTTGGTTCGC	4.54	4.44	3.12	4.03	1.48	5.44	8.83	8.47	7.13	9.33
TCTTGTAGATCACTAGAGGTTAAGAAAGTGCGCT	0.684	5.11	1.63	2.67	0.128	1.88	-0.00284	1.73	2.56	2.22
TCATATAGGTAATCCAGGTGAAAGTCGGCATCTA	1.03	1.21	0.37	0.829	0.397	2.4	1.87	2.9	4.14	3.53
TCTTGTATATCAGCAGGTTAAGAAAGCTGGCCAA	0.775	0.883	0.29	1.03	0.727	0.972	-0.165	1.63	3.19	2.42
CCTACTGGCCCAAAGGTCATTGATTCCAATGCTC	4.8	5.12	4.37	4.8	1.23	5.27	7.37	7.17	5.9	7.85
CCTCCTGGGCCAAAGGTCATTGATTCCAATGCTC	4.65	5.11	3.68	4.79	0.666	5.6	9.24	8.76	10.1	10.1
GATACAGGGTCGAGGCCAGAGTACGCGTATTGAT	0.882	0.531	-0.581	0.3	-1.21	1.99	1.21	0.874	0.198	0.515
CAGCCTGGGTCAGGGCCAGTATAGGAGGAACGTT	0.78	0.261	-0.628	0.24	-1.02	2.03	0.871	0.727	-0.545	0.0759
GGTACAGGGTCAAGGCCAGAGTACGCGTATTGAT	6.7	3.85	0.0121	3.89	-0.206	5.92	5.62	5.68	2.38	4.07
ATATGTAGGTTAGGTGGGGTCATTCAGACTAGGC	5.01	6.16	3.73	5.37	2.74	5.23	5.59	5.49	2.48	4.67
TCTTGTAGAACAGCAGGTTAAGAAAGCTGGCCAA	-0.25	-0.235	-0.708	-0.0015	-0.898	0.675	-0.134	1.17	2.2	1.9
TCTCGGAGGACACGAAGGTCAGAGTTTTCCAGAG	1.18	0.932	0.497	1.22	-0.785	1.81	0.436	1.67	2.25	1.87

Sequence	PBM binding z-score [1]	PBM binding z-score [2]	PBM binding z-score [3]	PBM binding z-score [4]	PBM binding z-score [5]	PBM binding z-score [6]	PBM binding z-score [7]	PBM binding z-score [8]	PBM binding z-score [9]	PBM binding z-score [10]
GCTTGTAGATCAAGGTTTAGAAAGACTAAGCTAA	-0.378	-0.689	-0.302	-0.532	-0.671	0.113	1.13	2.05	0.713	2.05
ATCGAAAGGTCGTGTGGTGAGTATACAGAAAGGC	4.91	4.22	0.724	3.43	1.53	4.84	3.01	3.37	1.38	2.57
GCGACTGGGGCATCAGCCGGTTACCATAACTTAA	-0.764	-0.553	-0.599	-0.35	-1.65	0.18	0.552	0.636	-0.73	-0.0776
CAAACTAGGTCACCGGAAGGTCAAAGTACGCATG	6.81	6.23	5.23	5.83	1.75	6.36	9.91	8.16	6.57	7.9
CTCGAAAGGTCGTGCTCAGGTGAGTCTACCAAAC	4.93	3.85	0.251	3	0.082	4.65	2.04	3.85	0.42	2.48
TCTCGGAGGACACGAAGGCCAGAGCTTTCCAGAG	0.413	-0.099	-0.863	-0.477	-0.953	0.156	-0.048	0.609	1.81	1.36
TCGAGTAGGTTACCAATGAGGCATTCAGCTTTCT	0.0141	0.677	-0.666	0.0718	-1.38	1	0.215	1.15	1.28	1.22
TGTCAAAGTTCAAAGGTAACGTAAGTATCCACAC	6.82	6.64	4.55	4.83	2.02	5.9	8.46	7.64	5.11	7.32
GCTAGTTGGTCAGTAAAAGGTCTCACACCGGTCG	-0.182	-0.0505	-0.00726	-0.0991	-0.275	0.0782	0.203	0.834	-0.473	0.379
CTCGAAAGGTCGGTTGAGGTGAGTATTCGGATAA	2.94	1.75	-0.326	1.32	-0.125	2.56	-0.124	1.15	0.0232	0.23
CCGACTGGGGCAAAGGTTACCAAACTCAGTACGA	1.54	1.78	0.0328	2.27	-1.29	5.64	10.5	9.36	9.35	10.6
TTACCAAGGTGAAGGTCGCTGATCCCTCTGTAGA	1.1	0.984	-0.243	0.689	-1.18	2.43	2.63	4.12	1.98	3.68
ATCTCTAGGTAAAGTTCAGGGAAAGATCGATAGA	1.49	2.4	1.88	1.58	1.03	2.86	3.53	4.62	2.77	4.35
GCTTGGAGATCAAGGTTAAGAAAGACTAAGCTAA	0.0543	0.942	-0.403	0.686	-1.08	1.57	0.135	0.864	0.225	0.671
TAGCCTAGGTCATTCACGGGCCAGTATAGAAAGC	4.64	3.74	0.702	2.48	0.779	3.36	2.05	2.19	0.448	1.74
TGAATGAGTTTATAAGATCAGGGAACGTTGCAAA	-0.262	-0.382	-0.288	-0.209	-0.337	0.00137	0.119	0.389	0.73	0.5
CCGACTGGGGCATAAGGTAACCATAAGCCAGCCC	0.215	0.187	-0.284	-0.112	-1.47	1.08	2.79	3.22	1.32	3.24
CGTCCAAGGTCAAAGGGCAGTGAAGAGATGACGG	7.23	5.66	1	4.32	0.742	6.15	7.62	7.16	5.08	7.03
TCTTGTAGATCAAGCAGGTTAACAAAGCCTGAGT	0.489	0.545	0.00608	0.81	-0.426	0.99	-0.0763	1.23	2.44	2.04

Reference: the supplement of paper PMC6555819
